This passage reports Potency and PLD induction results from PubChem BioAssay (Tox21).

The nature of experiment [1]: qHTS assay to identify small molecule antagonists of the estrogen receptor alpha (ER-alpha) signaling pathway using the BG1 cell line in the presence of 0.1 nM 17-beta-estradiol - cell viability counter screen (AID 1259241). Also: nearly all actives have a fitted effect of over 40% in size. Also: potency is read from the fitted curve at half-maximal effect. In short, it runs like this:
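VM7Luc4E2 cells (endogenous ER-alpha, 4×ERE-luciferase), hormone-starved 5 days in charcoal-stripped FBS, were treated with compounds plus 0.1 nM 17beta-estradiol for 22 hr at 37C; viability read in same wells as CellTiter-Fluor live-cell protease fluorescence.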
Background: qHTS replaces the single test concentration by a dilution series.

A short description of experiment [2]: qHTS assay to identify small molecule antagonists of the androgen receptor (AR) signaling pathway using the MDA cell line in the presence of 0.5 nM R1881 - cell viability counter screen (AID 1259242). Also: nearly all actives have a fitted effect of over 45% in size. Also: potency is read from the fitted curve at half-maximal effect. In short, it runs like this:
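Counter screen for cytotoxicity run in the same wells as the AR antagonist reporter screen: MDA-kb2 cells were treated 16 hr with test compounds and 0.5 nM R1881, then live-cell protease activity was measured by fluorescence.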

For experiment [3], the target named is Androgen receptor (Homo sapiens) (UniProt P10275). The experiment can be described thus: qHTS assay to identify small molecule antagonists of the androgen receptor (AR) signaling pathway using the MDA cell line in the presence of 0.5 nM R1881 (AID 1259243). Also: nearly all actives have a fitted effect of over 50% in size. Also: potency is read from the fitted curve at half-maximal effect. The method, boiled down: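 Luciferase luminescence is the read-out: compounds are tested for suppressing 0.5 nM R1881-driven MMTV reporter activity in MDA-kb2 cells after 16 hr at 37C.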
Androgen receptor (Homo sapiens), sequence (P10275 whole entry, looked up): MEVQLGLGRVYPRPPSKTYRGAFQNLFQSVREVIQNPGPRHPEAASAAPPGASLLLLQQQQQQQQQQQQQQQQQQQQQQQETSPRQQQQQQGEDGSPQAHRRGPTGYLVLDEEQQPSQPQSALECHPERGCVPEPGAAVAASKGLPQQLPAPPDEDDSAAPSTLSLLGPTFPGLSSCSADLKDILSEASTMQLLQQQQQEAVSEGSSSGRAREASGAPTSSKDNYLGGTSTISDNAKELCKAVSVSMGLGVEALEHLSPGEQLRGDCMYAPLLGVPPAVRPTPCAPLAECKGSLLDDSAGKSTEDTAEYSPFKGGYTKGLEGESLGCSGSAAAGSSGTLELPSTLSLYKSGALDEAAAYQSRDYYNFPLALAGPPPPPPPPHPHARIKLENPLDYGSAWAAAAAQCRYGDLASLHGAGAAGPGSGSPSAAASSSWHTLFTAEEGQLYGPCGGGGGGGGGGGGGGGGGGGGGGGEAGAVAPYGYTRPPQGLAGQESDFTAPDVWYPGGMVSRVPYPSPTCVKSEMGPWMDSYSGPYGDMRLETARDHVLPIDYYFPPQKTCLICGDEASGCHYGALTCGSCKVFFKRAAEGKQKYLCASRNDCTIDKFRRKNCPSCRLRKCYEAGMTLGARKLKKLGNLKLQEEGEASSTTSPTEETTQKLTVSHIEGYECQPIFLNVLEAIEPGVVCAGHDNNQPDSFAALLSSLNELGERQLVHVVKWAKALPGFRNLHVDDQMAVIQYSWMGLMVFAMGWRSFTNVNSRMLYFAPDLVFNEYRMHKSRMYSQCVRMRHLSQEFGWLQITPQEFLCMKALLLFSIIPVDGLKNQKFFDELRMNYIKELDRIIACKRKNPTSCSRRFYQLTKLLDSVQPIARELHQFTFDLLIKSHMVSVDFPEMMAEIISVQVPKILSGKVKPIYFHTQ

In experiment [4] the target is Estrogen receptor (Homo sapiens) (UniProt P03372). As to the kind of experiment: qHTS assay to identify small molecule antagonists of the estrogen receptor alpha (ER-alpha) signaling pathway using the BG1 cell line in the presence of 0.1 nM 17-beta-estradiol (AID 1259244). Also: nearly all actives have a fitted effect of over 50% in size. Also: potency is read from the fitted curve at half-maximal effect. The method, boiled down:
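Cells: VM7Luc4E2, endogenous ER-alpha, 4x ERE-luc stable. Pre-culture 5 d, phenol red-free, charcoal-stripped FBS. Plated 24 h, compound + E2 0.1 nM final, 22 h 37C/5% CO2. Readout ONE-Glo luminescence.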

The nature of experiment [5]: qHTS assay to identify small molecule HDAC inhibitors (AID 1259364). Also: nearly all actives have a fitted effect of over 45% in size. Also: potency is read from the fitted curve at half-maximal effect. The method, boiled down:
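Luminescence from a cell-permeant luminogenic class I/II HDAC substrate reports endogenous deacetylase activity in intact HCT-116 cells treated with compounds for 2 h.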

Experiment [6] can be described thus: qHTS assay to identify small molecule HDAC inhibitors - cell viability counter screen (AID 1259365). Also: nearly all actives have a fitted effect of over 50% in size. Also: potency is read from the fitted curve at half-maximal effect. The method, boiled down:
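Wild-type HCT-116 cells were seeded at 1,500 per well, incubated overnight at 37 C, then exposed to compounds in DMSO for 2hr. Viability was read by CellTiter-Glo luminescence after 30min at room temperature.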

A short description of experiment [7]: qHTS assay to identify small molecule antagonists of the sonic hedgehog signaling (Shh) pathway - cell viability counter screen (AID 1259367). Also: nearly all actives have a fitted effect of over 55% in size. Also: potency is read from the fitted curve at half-maximal effect. In short, it runs like this: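 NIH/3T3-derived Gli1-Luc reporter cells, 2,000/well, plated 4 hr before compound addition, then stimulated with conditioned medium for 24 hr at 37C. Viability measured in the same wells by CellTiter-Fluor fluorescence, reagent added at 23 hr for 1 hr.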

The nature of experiment [8]: qHTS assay to identify small molecule agonists of the sonic hedgehog signaling (Shh) pathway (AID 1259368; calls by dose curve; also: series mostly up to about 92 µM; nearly all actives have a fitted effect of over 15% in size). The method, boiled down:
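3T3Gli1-Luc (NIH/3T3 clone, stable Gli1-Luc); 4 hr pre-incubation, then cpd in DMSO 24 hr, 37 C/5% CO2; luciferase reagent 30 min RT; luminescence.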

Experiment [9] in a line: qHTS assay to identify small molecule phospholipidosis (PLD) inducers (AID 1259344; active = well fitted curve in the direction sought with a large enough effect; an effect the other way counts as inactive or inconclusive). In short, it runs like this:
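HepG2 cells, 900/well, treated with compound plus LipidTOX Red for 24 h at 37 C; amiodarone positive and DMSO negative controls. Fixed with paraformaldehyde/Hoechst, then high-content imaging scored LipidTOX pit count and integrated intensity per well and per cell.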

Experiment [10] in a line: qHTS assay to identify small molecule agonists of the sonic hedgehog signaling (Shh) pathway - cell viability counter screen (AID 1259366). Also: nearly all actives have a fitted effect of over 50% in size. Also: potency is read from the fitted curve at half-maximal effect. The method, boiled down:
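NIH/3T3-derived 3T3 Gli1-Luc cells (stable Gli1-responsive firefly luciferase reporter) were seeded, rested 4 hr at 37 C/5% CO2, then exposed to compounds in DMSO for 24 hr; viability was read by CellTiter-Fluor fluorescence in the same wells.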

Several values for one entry are separate records, joined by “and”; a condition that tells them apart may be missing. Equal entries are not always repeated. A number with no mark means an inactive call. Inconclusive results are not listed. Activity calls are given as the source filed them. Unless noted, calls follow the shape of the dose curve; as a rule, active = well fitted curve in the direction sought with a large enough effect in the repeat runs; inconclusive = weak or mixed curves; inactive = no such curve, though single readings can be large; an effect the other way counts as inactive or inconclusive.
% is scaled to controls: 0 for no effect and ±100 for the full control effect.

Estrogen receptor (Homo sapiens), sequence (P03372 whole entry, looked up): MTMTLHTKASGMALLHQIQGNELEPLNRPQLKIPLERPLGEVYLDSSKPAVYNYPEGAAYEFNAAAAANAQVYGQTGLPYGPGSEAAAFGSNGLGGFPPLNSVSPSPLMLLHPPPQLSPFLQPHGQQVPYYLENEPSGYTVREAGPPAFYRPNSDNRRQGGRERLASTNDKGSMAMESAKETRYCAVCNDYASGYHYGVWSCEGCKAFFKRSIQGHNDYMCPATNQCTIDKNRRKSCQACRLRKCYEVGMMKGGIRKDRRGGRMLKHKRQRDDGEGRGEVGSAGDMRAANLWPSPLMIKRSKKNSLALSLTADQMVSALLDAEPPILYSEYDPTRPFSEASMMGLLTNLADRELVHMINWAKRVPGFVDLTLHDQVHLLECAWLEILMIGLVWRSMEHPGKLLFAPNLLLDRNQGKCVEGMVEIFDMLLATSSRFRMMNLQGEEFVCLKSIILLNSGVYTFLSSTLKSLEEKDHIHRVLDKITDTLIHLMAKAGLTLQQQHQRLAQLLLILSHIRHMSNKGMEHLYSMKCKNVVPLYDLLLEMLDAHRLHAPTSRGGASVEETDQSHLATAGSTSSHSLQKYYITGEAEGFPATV

Take `CC(CO)Oc1ccccc1` (stereo not given): the Potency result in experiment [1], in experiment [2], in [3], in experiment [4], in experiment [5] and in experiment [6] was “inactive” each time. Further, the Potency result in [7] and in experiment [8] was “inactive” each time.

As to `CC1(C)[C@@H](O)CC[C@]2(C)[C@H]3C(=O)C=C4[C@@H]5C[C@@](C)(C(=O)O)CC[C@]5(C)CC[C@@]4(C)[C@]3(C)CC[C@@H]12`, the Potency result in experiment [1], in [2], in [3], in experiment [4], in experiment [9] and in experiment [5] was “inactive” each time. The Potency entry in experiment [6] and in experiment [7] was “inactive” throughout.

As for `CN(C)Cc1ccccc1O`, the Potency entry in [1], in experiment [2], in [3], in experiment [4], in experiment [5] and in experiment [6] was “inactive” each time. Besides, the Potency entry in [10], in [7] and in experiment [8] was “inactive” throughout.

Consider `CCN(CC)c1ccc2c(-c3ccc(S(=O)(=O)O)cc3S(=O)(=O)[O-])c3ccc(=[N+](CC)CC)cc-3oc2c1`, for which the Potency was 12.6 µM (active) in experiment [1]; 25.1 µM (active) in experiment [2]; 22.4 µM (active) in experiment [3]; 12.6 µM (active) in [6]; 11.2 µM (active) in [7]. Also, the Potency entry in [8] is “inactive”.

As for `COc1c(C)c2c(c(O)c1C/C=C(\C)CCC(=O)OCCN1CCOCC1)C(=O)OC2`, the Potency result in experiment [1], in experiment [2], in [3], in [4], in experiment [9] and in [5] was “inactive” each time. The Potency entry in experiment [6], in experiment [10] and in [8] was “inactive” in each case.

On to `Nc1nc2c(ncn2COCCO)c(=O)[nH]1`, for which the Potency result in experiment [1], in experiment [2], in [4], in [9], in [5] and in [6] was “inactive” throughout. In experiment [10], the Potency result is “inactive”.

In the case of `c1ccsc1`, the Potency entry in experiment [1], in experiment [2], in experiment [3], in experiment [4], in experiment [5] and in experiment [6] was “inactive” each time. The Potency entry in experiment [8] was “inactive”.

As for `Cc1c(N)cccc1C(F)(F)F`, the Potency entry in [1], in [2], in experiment [3], in [5], in [6] and in experiment [10] was “inactive” throughout. In experiment [7], the Potency entry was “inactive”.

Take `CCCCCCCCCCOC(=O)c1ccccc1C(=O)OCCCCCCCC`: the Potency entry in [1], in [2], in experiment [3], in experiment [4], in experiment [5] and in [6] was “inactive” throughout. Moreover, the Potency entry in experiment [7] and in [8] was “inactive” throughout.

With `O=C(/C=C/c1ccccc1)OC/C=C/c1ccccc1`, the Potency entry in [1], in experiment [2], in [3], in experiment [4], in experiment [5] and in experiment [6] was “inactive” throughout. The Potency entry in [10], in experiment [7] and in experiment [8] was “inactive” throughout.

Consider `CN(C)CCN1CCN(c2cccc(Cl)c2)C1=O`, for which the Potency entry in experiment [1], in [2], in experiment [3], in experiment [4], in [5] and in experiment [6] was “inactive” in each case. The Potency entry in [10] and in [8] was “inactive” throughout.

`Clc1sc(Cl)c(Cl)c1Cl`: the Potency result in [1], in experiment [2], in experiment [3], in experiment [4], in experiment [5] and in experiment [6] was “inactive” each time. Moreover, the Potency entry in experiment [10] and in experiment [8] was “inactive” in each case.

`CC(C)(C)NSc1nc2ccccc2s1`: the Potency entry in [1], in experiment [2], in [3], in experiment [4], in [5] and in experiment [6] was “inactive” in each case. Besides, the Potency result in experiment [10] is “inactive”.

For the molecule `NC(=O)c1cccc([N+](=O)[O-])c1`, the Potency result in [1], in experiment [2], in experiment [3], in [4], in [5] and in experiment [6] was “inactive” throughout. The Potency result in experiment [10], in experiment [7] and in experiment [8] was “inactive” in each case.

Regarding `CCCCC(CC)CN1CN(CC(CC)CCCC)CC(C)(N)C1` (stereo not given), the Potency entry in experiment [1], in experiment [4], in [9], in experiment [5], in experiment [6] and in [7] was “inactive” throughout. For the same molecule, the Potency result in experiment [8] is “inactive”. For the same molecule, the Potency in experiment [2] and in experiment [3] was 26.6 µM (active) each time.

As to `CC(=O)OCC=C(C)C`, the Potency entry in [1], in [2], in experiment [3], in experiment [4], in [5] and in experiment [6] was “inactive” each time. The Potency result in [10], in experiment [7] and in experiment [8] was “inactive” each time.

With `Nc1ccc(C(=O)O)c(O)c1`, the Potency result in experiment [1], in [2], in [3], in experiment [9], in experiment [5] and in experiment [6] was “inactive” each time. Further, the Potency entry in experiment [8] was “inactive”.

With `OC[C@H]1O[C@H](O[C@H]2O[C@H](CO)[C@@H](O)[C@H](O)[C@H]2O)[C@H](O)[C@@H](O)[C@@H]1O`, the Potency entry in experiment [1], in experiment [2], in [3], in [5], in [6] and in experiment [10] was “inactive” each time. Besides, the Potency result in [8] was “inactive”.

With `FC(F)(F)c1cccc(Cl)c1`, the Potency entry in experiment [1], in experiment [2], in experiment [3], in [4], in [5] and in experiment [6] was “inactive” throughout. The Potency result in experiment [10] and in experiment [8] was “inactive” throughout.

Take `NC(=S)NC(N)=S`: the Potency entry in experiment [1], in experiment [2], in [3], in experiment [4], in [5] and in experiment [6] was “inactive” in each case. The Potency result in experiment [10], in experiment [7] and in [8] was “inactive” in each case.

With `CN(C)c1ccc(C(=C2C=CC(=[N+](C)C)C=C2)c2ccc(N(C)C)cc2)cc1`, the Potency is 8.59 µM (active) and 6.86 µM (active) and 5.31 µM (active) in [1]; 7.66 µM (active) and 6.86 µM (active) and 3.35 µM (active) in experiment [2]; 1.53 µM (active) and 3.44 µM (active) and 1.88 µM (active) in [3]; 1.71 µM (active) and 3.86 µM (active) and 3.35 µM (active) in [4]; 9.64 µM (active) and 8.63 µM (active) and 11.9 µM (active) in experiment [5]; 13.6 µM (active) and 27.3 µM (active) and 11.9 µM (active) in [6]. In addition, in [10], the Potency was 9.64 µM (active) and 30.6 µM (active) and 13.3 µM (active). The Potency entry in experiment [9] and in [8] was “inactive” throughout.

Take `CCCc1ccc(OCC(=O)N2CCN(C(=O)COc3ccc(CCC)cc3OC)CC2)c(OC)c1`: the Potency result in experiment [1], in experiment [2], in experiment [5], in [6], in experiment [10] and in [7] was “inactive” each time. In addition, in experiment [8], the Potency result is “inactive”. In addition, the results for the Potency in [3] and in experiment [4] were 26.6 µM (active) and 29.8 µM (active), respectively.

Consider `Cc1cc(=O)oc2cc(O)cc(O)c12`, for which the Potency entry in [1], in [2], in [3] and in experiment [5] was “inactive” each time.

On to `Cc1cccc(C)c1NC(=O)c1ccc(N)cc1`, for which the Potency entry in experiment [1], in experiment [2], in experiment [3], in [4], in experiment [5] and in experiment [6] was “inactive” in each case. Further, the Potency result in [10], in experiment [7] and in experiment [8] was “inactive” in each case.

For the molecule `CCN1C(=O)c2ccccc2C1Nc1ccc(OCCN2CCCCC2)cc1` (stereo not given), the Potency entry in [1], in [2], in experiment [3], in experiment [4], in experiment [5] and in experiment [6] was “inactive” throughout. For the same molecule, the Potency entry in experiment [10], in experiment [7] and in experiment [8] was “inactive” in each case. Besides, the PLD induction in experiment [9] was 0.829% [at 7.66 µM].
